# Measurements taken from PubChem BioAssay (NCI).
# The panel holds about 83,000 compounds, 20% with a hit somewhere; the sample as a whole holds those more often.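 Step 1: grow cells in 96-well plates. Step 2: add test compound at a single concentration. Step 3: incubate 48 h. Step 4: record percent growth.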 Activity calls are given as the source filed them. The calls were made as follows: active = growth percent below 10; inactive = the rest.
# System: MDA-MB-468 breast
# Assay: NCI-60 one-dose screen, 48 h (100 = growth as untreated, 0 = no growth, -100 = all killed)
# Conditions: 10 µM unless noted
row,SMILES,growth
1,CN1CCN(c2ccc(-c3cnc4c(-c5csc6ccccc56)cnn4c3)cc2)CC1,-26.8% (active)
2,Oc1ccccc1/C=N/Nc1nc(N/N=C/c2ccccc2O)nc(N2CCOCC2)n1,39.2% (inactive)
3,O=C(O)C1C(c2ccccc2)c2ccccc2C(O)C1CO (stereo not given),117% (inactive)
4,O=C(CCl)Oc1ccc([N+](=O)[O-])cc1,112% (inactive)
5,O=c1c2ccccc2c(=O)c2c1sc1c(=O)c3ccc(O)cc3c(=O)c12,-43.6% (active)
6,Fc1cccc(Oc2ccc(Nc3ncnc4ccc(OCCCN5CCOCC5)cc34)cc2Cl)c1,-14.1% (active)
7,OCCNc1nc(NCCO)nc(Nc2ccc(C3=NN(c4cc(Cl)cc(Cl)c4)C(c4ccc(Cl)cc4)C3)cc2)n1 (stereo not given),-5.79% (active)
8,CC1=C(CC(=O)c2cccc([N+](=O)[O-])c2)C(=O)c2ccccc2C1=O,-52.5% (active)
9,COc1cc2nc(NC3CCC3)nc(NC3CCN(C(C)C)CC3)c2cc1OC,16.5% (inactive)
10,CCS(=O)(=O)Nc1ccc(C(=O)CC2(O)C(=O)Nc3ccccc32)cc1 (stereo not given),95.4% (inactive)
11,CC(=N\N=C(N)N)/C(=N/N=C(N)N)c1ccccc1,39.6% (inactive)
12,CC(=O)Nc1ccc(S(=O)(=O)N/N=C\c2ccc(Cl)c(Cl)c2)cc1,100% (inactive)
13,COc1ccc2c(c1)[nH]c(=O)c1c3cc(C)c(C)cc3cn21,7.03% (active)
14,COc1ccc(/C=c2\sc3n(c2=O)C2C(NN=3)N(C)C(=O)N2C)cc1 (stereo not given),-8.89% (active)
15,CC(C)(C)n1cc(-c2ccnc(NCCNS(=O)(=O)c3ccc(Br)cc3)c2)c(-c2cccc(O)c2)n1,2.11% (active)
16,O=c1c2ccccc2oc2ccc(OCCCCCN3CCCCCC3)cc12,49.8% (inactive)
17,Oc1c(C(c2ccc(F)cc2)N2CCCCC2)ccc2cncnc12 (stereo not given),-2.7% (active)
18,CC1(C)CC[C@]2(CO)CC[C@]3(C)C(=CC[C@@H]4[C@@]5(C)CCNCC(C)(C)[C@@H]5CC[C@]43C)[C@@H]2C1,-33.1% (active)
19,COC(=O)c1cc(Br)ccc1O,93% (inactive)
20,Cc1cccc(-c2cc(O)c(C(=O)N3CCOCC3)s2)c1,14.1% (inactive)

row,SMILES,growth
1,NS(=O)(=O)Oc1ccc(NC(=O)C23CC4CC(CC(C4)C2)C3)cc1Cl,103% (inactive)
2,O=C1NC(=O)C2(CCCC2C(=O)O)N1 (stereo not given),107% (inactive)
3,CCN(c1cc(-c2ccc(CN3CCC(/C=C/S(=O)(=O)c4ccccc4)CC3)cc2)cc(C(=O)NCc2c(C)cc(C)[nH]c2=O)c1C)C1CCOCC1,55.9% (inactive)
4,Cc1ccc(C2=Nn3c(nnc3-c3ccccc3)SC2)cc1,25.1% (inactive)
5,Brc1ccc(Cn2nnnc2-c2ccn(-c3ccccc3)n2)cc1,71.5% (inactive)
6,O=C(Cn1c(-c2ccc([N+](=O)[O-])cc2)nc2ccccc21)NNC(=O)c1cccnc1,-12.6% (active)
7,O=C1Nc2cc(-c3cccc(O)c3)ccc2/C1=C/c1ccc[nH]1,7.4% (active)
8,NC(=NCCCCCCN=C(N)/N=C(\N)Nc1ccc(Cl)cc1)/N=C(\N)Nc1ccc(Cl)cc1,-69% (active)
9,Cc1cc(N/N=C/c2nc(-c3ccccc3)oc2C)c2cc(Cl)ccc2n1,-74.7% (active)
10,O=C(NCCCCO)c1cncnc1Nc1ccc2c(ccn2Cc2cccc(F)c2)c1,67% (inactive)
11,COc1ccc(N2CCN(C(=O)CSc3ccc(-c4nc5cc(C)c(C)cc5[nH]4)cn3)CC2)cc1,49.5% (inactive)
12,O=c1c2cccc3c(Nc4ccccn4)ccc(c32)c2nc3ccccc3n12,-22.4% (active)
13,O=C(NS(=O)(=O)c1ccc2ccccc2c1)n1cc(-c2ccncc2)c(-c2ccc(Cl)c(O)c2)n1,78.3% (inactive)
14,O=C(CNCCO)Nc1ccc2ncnc(Nc3ccc(OCc4cccc(F)c4)c(Cl)c3)c2c1,-17.8% (active)
15,COc1ccc(/C=C(/c2ccccc2)[N+](=O)[O-])cc1,-77.6% (active)
16,CCN1CCN(Cc2ccc(Cc3ncc(F)c(-c4cc(F)c5nc(C)n(C(C)C)c5c4)n3)nc2)CC1,80.6% (inactive)
17,COc1ccc(C2=C(c3cn(C)c4ccccc34)C(=O)OC2)cc1OC,1.23% (active)
18,CCN1CCN(c2nc(C)cc(NCc3cc(Nc4ccnc5cc(Cl)ccc45)ccc3F)n2)CC1,-23.1% (active)
19,CCNCc1ccccc1,98.6% (inactive)
20,O=c1n(Cc2ccc3ccccc3c2)ccn1Cc1ccc2ccccc2c1,94.3% (inactive)
